The nature of assay [1]: P. berghei load reduction in hepatocytes – cell-based, HepG2, luciferase luminescence, HepG2 viability, primary screen (AID 624349; in the data active = parasite load remaining mostly below about 12%, no sharp cut-off; inactive = mostly above about 10%;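 note: 100% = mean of DMSO negative control wells on the same plate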). Particulars: P. berghei liver stage in HepG2, luciferase luminescence, concentration not given here; parasite load remaining: stronger effect = lower value; viability: measured here: HepG2 viability without parasites.
Assay [2] is described as follows: viability loss with induced miR-34 in A549 – imaging, A549 dox-inducible miR-34, nuclei and caspase counts, primary screen (AID 1347080;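 active = compounds whose cell count with miR-34 switched on is under 0.7 times the count with it off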). Particulars: A549 miR-34 inducible, Hoechst nuclei count, 48 h.
A short description of assay [3]: MELAS cybrid and Rieske KO viability enhancers – cell-based, MELAS cybrids, Rieske KO mouse fibroblasts, CellTiter-Glo, primary screen (AID 1508586).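 Note: z relative to plate mean and SD of compound and empty wells.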 Particulars: low glucose.
Assay [4] can be described thus: galactose survival enhancers in mitochondrial complex I cybrids – cell-based, galactose medium, ATP luminescence, primary screen (AID 1645843;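 active = z-score of at least 1.8 in each of two replicates, scored against plate mean and spread of sample wells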;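 note: positive z means more ATP and so rescue of galactose-driven cybrid death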). To be noted: complex I mutant cybrid cells, 72 h, stronger effect = higher value.
The nature of assay [5]: compounds altering viability of human ES cells (AID 493140; call rule not given here;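 note: cells exposed to compounds for four days before counting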). Particulars: human embryonic stem cell survival screen; stronger effect = higher value.
[6] abbreviates: stronger effect = lower value, cell number ratio, induced over uninduced.
Where [7] appears, read: measured here: relative caspase fold change +Dox/-Dox.
The mark [8] stands for this setting: measured here: total cells with miR-34 induction, stronger effect = lower value.
[9] abbreviates: measured here: total cells without miR-34 induction.
Setting [10] is: MELAS cybrid survival, CellTiter-Glo 48 h, stronger effect = higher value.
The mark [11] stands for this setting: Rieske KO mouse fibroblast survival, CellTiter-Glo 72 h.

Experimental findings from PubChem BioAssay are described below.

SMILES strings stand for the structures. Values joined by “and” are separate entries in the source; they are usually repeats but may differ in a detail not shown here. Equal entries are not always repeated. Active and inactive are the calls of the source.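 Rule for the calls, unless noted: active = mean z-score across replicates of 1.96 or higher in either the MELAS or the Rieske mutant cell line; inactive = the rest.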

In the case of `COC(=O)c1ccc(=O)c2nc3/c(=C/O)c(O)cc(=O)c3[nH]c12`, the parasite load remaining in assay [1] is 91.5% (inactive). The viability (as a rule, a read-out of living cells in per cent, often relative to untreated cells) in assay [1] was determined as 96.5%. In addition, the fold change in assay [2] (setting [6]) was 0.984 (inactive); in assay [2] (setting [7]), 1.28. In addition, the cell count came out at 3340 in assay [2] (setting [8]) and 3400 in assay [2] (setting [9]). Besides, the results for the z-score in assay [3] (setting [10]), in assay [3] (setting [11]) and in assay [4] were 0.379 (inactive), -0.491 and -0.55 (inactive), respectively.
Turning to `CC(C)C[C@H](NC(=O)[C@@H](Cc1c[nH]c2ccccc12)NC(=O)[C@H](Cc1ccc(O)cc1)NC(=O)[C@H](CO)NC(=O)[C@H](Cc1c[nH]c2ccccc12)NC(=O)[C@H](Cc1cnc[nH]1)NC(=O)[C@@H]1CCC(=O)N1)C(=O)N[C@@H](CCCN=C(N)N)C(=O)N1CCC[C@H]1C(=O)NCC(N)=O`, the parasite load remaining in assay [1] was 20.9% (inactive). For the same compound, the viability in assay [1] came out at 68.5%. The fold change in assay [2] (setting [6]) was 0.921 (inactive); in assay [2] (setting [7]) it was 1.16. In addition, the cell count in assay [2] (setting [8]) was 9400; in assay [2] (setting [9]), 10200. The z-score in assay [3] (setting [10]) is 0.161 (inactive); in assay [3] (setting [11]), -0.118; in assay [4], 0.68 (inactive).
As for `CCCCC(C)(O)C/C=C/[C@H]1[C@H](O)CC(=O)[C@@H]1CCCCCCC(=O)OC` (some centres not stated), the parasite load remaining in assay [1] is 25.9% (inactive). Moreover, in assay [1], the viability came to 64%. In addition, the fold change is 1.01 (inactive) and 0.901 (inactive) in assay [2] (setting [6]); 1.23 and 1.3 in assay [2] (setting [7]). The cell count in assay [2] (setting [8]) is 5920 and 9930; in assay [2] (setting [9]), 5880 and 11000. Also, the z-score in assay [3] (setting [10]) is -0.242 (inactive) and 0.112 (inactive); in assay [3] (setting [11]), -0.698 and -0.238; in assay [4] it was 0.245 (inactive).
As to `CC[C@H]1OC(=O)[C@H](C)[C@@H](O[C@H]2C[C@@](C)(OC)[C@@H](O)[C@H](C)O2)[C@H](C)[C@@H](O[C@@H]2O[C@H](C)C[C@H](N(C)C)[C@H]2O)C(C)(O)C[C@@H](C)CN(C)[C@H](C)[C@@H](O)[C@]1(C)O` (some centres not stated), in assay [1], the parasite load remaining was 18.4% (inactive). Also, the viability in assay [1] came to 65.5%. The figures for the fold change in assay [2] (setting [6]) and in assay [2] (setting [7]) were 0.876 (inactive) and 1.13, respectively. The cell count in assay [2] (setting [8]) is 9530; in assay [2] (setting [9]) it was 10900. For the same compound, the z-score is -0.337 (inactive) and 0.0634 (inactive) in assay [3] (setting [10]); -0.912 and -0.719 in assay [3] (setting [11]); 0.015 (inactive) in assay [4].
On to `C[C@H](C(=O)O)c1cccc(C(=O)c2ccccc2)c1`, for which, in assay [5], the survival was 115 (inactive). In addition, in assay [1], the parasite load remaining is 42.4% (inactive). In assay [1], the viability stood at 93%. Moreover, the fold change was 0.744 (inactive) in assay [2] (setting [6]) and 1.59 in assay [2] (setting [7]). The results for the cell count in assay [2] (setting [8]) and in assay [2] (setting [9]) were 7940 and 10700, respectively. In addition, the results for the z-score in assay [3] (setting [10]), in assay [3] (setting [11]) and in assay [4] were -0.319 (inactive), -0.518 and 0.4 (inactive), respectively.
Consider `CO[C@@H]1[C@@H](OC(N)=O)[C@H](O)[C@H](Oc2ccc3c(O)c(NC(=O)c4ccc(O)c(CC=C(C)C)c4)c(=O)oc3c2C)OC1(C)C`, for which the parasite load remaining in assay [1] is 81.2% (inactive). Further, the viability in assay [1] turned out to be 108%. The values for the fold change in assay [2] (setting [6]) and in assay [2] (setting [7]) were 0.831 (inactive) and 1.55, respectively. The cell count came out at 9200 in assay [2] (setting [8]) and 11100 in assay [2] (setting [9]). The z-score in assay [3] (setting [10]) was 0.157 (inactive); in assay [3] (setting [11]), 0.871; in assay [4] it was 1.12 (inactive).
As to `CCCCn1c(=O)c2c(ncn2CC(C)=O)n(CCCC)c1=O`, the parasite load remaining in assay [1] is 49% (inactive). Besides, the viability in assay [1] was 100%. Moreover, the fold change in assay [2] (setting [6]) is 0.978 (inactive); in assay [2] (setting [7]), 1.23. In addition, the cell count in assay [2] (setting [8]) stood at 10200; in assay [2] (setting [9]), 10400. Also, the z-score in assay [3] (setting [10]) is 0.541 (inactive); in assay [3] (setting [11]) it was 0.0406; in assay [4], 0.875 (inactive).
For the compound `O[C@H]1[C@H](O)[C@@H](O)[C@@H]2O[C@@H]2[C@@H]1O`, the parasite load remaining in assay [1] was 29.7% (inactive). Also, the viability in assay [1] stood at 72%. The values for the fold change in assay [2] (setting [6]) and in assay [2] (setting [7]) were 0.828 (inactive) and 1.47, respectively. Further, the cell count turned out to be 9740 in assay [2] (setting [8]) and 11800 in assay [2] (setting [9]). Also, the z-score in assay [3] (setting [10]) was 0.534 (inactive); in assay [3] (setting [11]), 0.1; in assay [4], 0.2 (inactive).
For the compound `CC(C)C[C@H]1C(=O)N2CCC[C@H]2[C@]2(O)O[C@](NC(=O)[C@@H]3C=C4c5cccc6[nH]c(Br)c(c56)CC4N(C)C3)(C(C)C)C(=O)N12` (some centres not stated), in assay [1], the parasite load remaining is 20.7% (inactive) and 22.3% (inactive). Moreover, the viability in assay [1] was 50% and 138%. In addition, the fold change in assay [2] (setting [6]) was 0.897 (inactive) and 0.925 (inactive); in assay [2] (setting [7]), 1.56 and 1.14. Also, the cell count was 7190 and 8820 in assay [2] (setting [8]); 8020 and 9530 in assay [2] (setting [9]). For the same compound, the z-score was -0.909 (inactive) in assay [3] (setting [10]), 0.597 in assay [3] (setting [11]) and 0.045 (inactive) in assay [4].
